Screening data: PubChem BioAssay, National Center for Advancing Translational Sciences (NCATS)
MmCpn inh: M. maripaludis TRiC chaperonin inhibition; purified Mm-Cpn ATPase, ADP Transcreener TR-FRET; Potency, µM (titrated, usually from 76.9 µM), for the others: at the top dose activity, negative = inhibition, hits mostly inhibitors; actives 0.031% (n = 330,000); note: potency is the fitted concentration of half-maximal effect; % is set by controls: 0 for no effect and ±100 for the full control effect; nearly all actives have a fitted effect of over 80% in size
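Compound-treated chaperonin, 25 nM final, turns over 10 uM ATP at 37°C for 30 min following a 10 min preincubation; ADP generated competes with ADP-d2 for Eu-cryptate antibody, lowering FRET.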
TDP-43 yeast inh: rescues yeast growth from TDP-43 toxicity; TDP-43 expressing yeast growth rescue, BacTiter-Glo, 24 h; Potency, µM (titrated, usually from 46.1 µM), for inactives: top-dose growth rescue (activation), hits mostly activators; actives 1.8% (n = 410,000); note: potency is the fitted concentration of half-maximal effect; % of control where 0% means no effect; nearly all actives have a fitted effect of over 50% in size
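Cell-based yeast growth screen: TDP-43 expression induced in galactose, inoculum OD600=0.02 after raffinose pregrowth to mid-log. Read-out BacTiter-Glo luminescence at 24 hr, 30 deg C; inhibition of toxicity seen as signal increase.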
Abeta yeast res: A-beta toxicity reversal in yeast; yeast expressing A-beta42, growth rescue, OD600, 48 h; response scale: 0% DMSO, 100% iron-clioquinol control; Potency, µM (doses to about 46.1 µM), usual class: activators; actives 0.063% (n = 410,000); AID 1347071; note: potency is the fitted concentration of half-maximal effect; nearly all actives have a fitted effect of over 55% in size
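Yeast growth medium received pinned compounds, then yeast cells expressing toxic A-beta were added; plates incubated at 30 C for 48 hr. Growth read as absorbance at 600 nm, normalized to DMSO and equimolar FeCl3 plus clioquinol controls.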
aSyn yeast inh: inhibitors of alpha-synuclein toxicity in yeast. Yeast expressing alpha-synuclein, growth rescue, BacTiter-Glo, 24 h. Potency, µM (titrated, usually from 46.1 µM), for inactives: at the highest dose growth rescue (activation), actives largely listed as activators. actives 0.14% (n = 370,000). AID 652106; note: potency is the fitted concentration of half-maximal effect; % of control where 0% means no effect; nearly all actives have a fitted effect of over 65% in size
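Rescue of yeast growth: cells expressing toxic alpha-synuclein, induced in galactose at OD600 0.02, incubated with compound 24 h at 30 C. ATP luminescence quantified growth; inhibitors of toxicity appear as activators.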
CCT modulator: changes cytosolic chaperonin activity; purified chaperonin ATPase assay, HTRF ADP detection, 30 min; activity change, % (test concentration not listed), hits read low; actives 0.3% (n = 360,000); AID 651819; in the data active = activity change below about -30%; note: % is set by controls: 0 for no effect and ±100 for the full control effect
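First, chaperonin was dispensed at 40 nM or 20 nM final depending on batch activity. Next, compounds were pinned at 76 uM and ATP added at 10 uM. After 30 min at 37 °C, ADP detection reagents ran 30 min at ambient temperature.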
FUS yeast rescue: rescues growth of FUS-expressing yeast; actives 0.24% (n = 390,000); AID 1347120; Potency, µM (doses to about 76.6 µM), usual class: activators; S. cerevisiae FUS-expressing, growth rescue, OD600, 24 h;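 note: potency is the fitted concentration of half-maximal effect; plate controls were DMSO vehicle for no effect and reference control for full effect; nearly all actives have a fitted effect of over 55% in size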
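Yeast FUS proteinopathy model; galactose-induced FUS (2%), starting OD 0.005. Cpds in dilution series, 24hr, 30C, 99% humidity. Abs 600 nm growth. Pos ctrl CP55940 (top 92uM final); neg ctrl DMSO.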
* = called active by the depositor; i = inactive; ? = inconclusive; nt = no result given. This is a sample that favours compounds with a hit; in the whole collection about 2.3% have one here. Unless noted, calls come from the whole dose curve; as a rule, active = well fitted curve in the direction sought with a large enough effect; inconclusive = small, poorly fitted or top-dose-only effect, or another doubt; inactive = no such curve, though single readings can be large; an effect the other way counts as inactive or inconclusive.

SMILES | MmCpn inh | TDP-43 yeast inh | Abeta yeast res | aSyn yeast inh | CCT modulator | FUS yeast rescue
CC1=C(C(=O)N(C(C)C)C(C)C)CC(CC(=O)NCc2cccc3ccccc23)C(=O)N1Cc1ccc(F)cc1 (stereo not given) | nt | -4% | i | ? | 2 | 18µM*
CN(C1CCCCC1)S(=O)(=O)c1cccc(C(=O)Nc2ccccn2)c1 | 1% | 18µM* | i | 7% | 0 | i
CCc1cc(SC#N)cc(C)c1N | -1% | 18µM* | i | -2% | 2 | i
COCCCNC(=O)c1ccc(-n2c(-c3ccccc3)cc3c2CCCC3)cc1 | nt | 5% | i | nt | nt | i
CCc1ccc(-c2ccc3nnc(SCC(N)=O)n3n2)cc1 | 0% | 19% | i | 1% | 1 | i
COc1cc(CCC(=O)Nc2ccc(Cl)c(C(F)(F)F)c2)cc(OC)c1OC | 3% | 20% | i | -6% | -5 | nt
Cc1c(C(=O)N2CCN(CC(=O)Nc3ccccc3Cl)CC2)oc2ccc(Br)cc12 | 0% | 13µM* | i | -6% | -2 | i
Cc1ccc(Nc2nc(N)c([N+](=O)[O-])c(N3CCC(C)CC3)n2)cc1C | 2% | ? | i | 14% | -4 | nt
CC(=O)Nc1ccc2c(c1Br)Cc1ccccc1-2 | nt | 18µM* | i | -9% | -15 | i
N/C(=N\OC(=O)/C=C/c1ccc(Br)cc1)c1ccccn1 | -1% | 18µM* | i | 1% | 4 | i
O=S(=O)(Nc1ccc(N2CCOCC2)cc1)c1cc(Cl)ccc1Cl | 0% | 14µM* | i | 15% | -1 | i
CCS(=O)(=O)Nc1ccc2c(c1)C(=O)N(C)[C@@H]1CC[C@H](CC(=O)N[C@@H]3CCN(Cc4ccccc4)C3)O[C@H]1CO2 | nt | nt | nt | nt | nt | i
CN(C)c1ccc(/C=C/c2ccnc3c(N)cccc23)cc1 | nt | nt | nt | -9% | nt | nt
CC(=O)Nc1cccc(-c2csc(Nc3ccc(Cl)cn3)n2)c1 | 1% | 22µM* | i | 3% | 0 | i
Cc1ccc(CN(Cc2cccn2-c2nnc(N3CCCC3=O)s2)C(=O)Nc2ccccc2Cl)cc1 | nt | -1% | i | nt | nt | 35µM*
COc1ccc([C@H]2CC(=O)C=C(c3cccc(C(C)C)c3)C2)cc1OC | -1% | 20µM* | i | -5% | 0 | i
COC(=O)c1sccc1-c1ccc(C(=O)Nc2ccccc2)o1 | -14% | 13µM* | i | 10% | -1 | i
COc1ccc(-c2oc3ccccc3c2C(=O)OCc2ccccc2)cc1 | -1% | 14% | i | 10% | -33* | i
O=C(NC(=S)NCc1ccc(F)cc1)c1ccccc1 | 2% | 22µM* | i | -5% | 1 | nt
COCCNC(=O)c1cc2c(c(-c3cccc(-c4cccc(OC)c4)c3)n1)[C@H](CCO)N(S(=O)C(C)(C)C)C2 (stereo not given in full) | nt | ? | i | 1% | 2 | i
CCC1CCc2sc(C(=O)NNC(=O)c3ccncc3)cc2C1 (stereo not given) | 0% | 17% | i | -4% | -4 | ?
CCc1nc2ccccc2c(C(=O)OCC(=O)N(C)Cc2ccccc2)c1C | -1% | 35µM* | i | 3% | -1 | i
Cn1c(-c2ccccc2)c(CCO)c2ccccc21 | -6% | ? | i | 22% | -2 | i
CN(C)c1ccc(/C=C2\C=Cc3ccccc32)cc1F | nt | nt | nt | -18% | nt | nt
O=C1C=C(c2cccc(Br)c2)C[C@@H](c2ccc3c(c2)OCO3)C1 | -6% | 11µM* | i | 13% | -1 | i
O=C(OCc1cc(=O)n2nc(-c3cccs3)sc2n1)c1ccccc1 | nt | 14% | i | nt | nt | i
OCCCc1cn(-c2ccccc2)c2ccccc12 | -8% | 13µM* | i | 24% | -1 | i
Cc1cccc(C)c1OCCn1nnc2ccccc21 | 1% | 18µM* | i | 14% | 3 | i
CCOc1ccc(C(=O)CC(NCc2cccs2)C(=O)O)cc1 (stereo not given) | -1% | -16% | i | 11µM* | 0 | i
CCOc1ccccc1Nc1nc(-c2cccnc2)cs1 | 1% | 11µM* | i | -12% | -11 | i
